# According to the supplement of paper PMC7057948, “A genome-wide approach for identification and characterisation of metabolite-inducible systems” (Nature Communications, 2020):
# Legend:
# Conditions in all cases: inducer concentration 5 mM; 6 h; Cupriavidus necator H16; minimal medium + 0.4% gluconate
# [1] = tested on: AcoR/P_H16_RS19445 acetoin biosensor (pEH052); assay: relative induction of RFP reporter vs primary effector; higher = stronger activation
# Description: (§1)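 Orthogonality screen of 21 primary inducers against 21 transcription factor/inducible promoter–mRFP biosensors in C. necator H16 in minimal medium, robotic 96-well format, 5 mM inducer, 30 °C. OD-normalised RFP fluorescence was read 6 h later and expressed as relative induction (%) = 100 × (FL compound − FL uninduced)/(FL primary inducer − FL uninduced); mean of n=4. Cognate pairs (100% by definition) omitted.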
# [2] = tested on: AraC/P_araBAD L-arabinose biosensor (pEH176); assay: as above
# Description: as §1
# [3] = tested on: BadR/P_H16_RS27200 cyclohexanecarboxylate biosensor (pEH159); assay: as above
# Description: as §1
# [4] = tested on: BenM/P_H16_RS09790 benzoate biosensor (pEH148); assay: as above
# Description: as §1
# [5] = tested on: FdsR/P_H16_RS03165 formate biosensor (pEH134); assay: as above
# Description: as §1
# [6] = tested on: GabR/P_H16_RS23655 GABA biosensor (pEH256); assay: as above
# Description: as §1
# [7] = tested on: HpdA/P_H16_RS24175 L-tyrosine biosensor (pEH158); assay: as above
# Description: as §1
# [8] = tested on: NahR/P_H16_RS08125 salicylate biosensor (pEH042); assay: as above
# Description: as §1
# [9] = tested on: OapR/P_H16_RS01330 beta-alanine biosensor (pEH147); assay: as above
# Description: as §1
# [10] = tested on: PcaQ/P_H16_RS30145 3,4-dihydroxybenzoate biosensor (pEH161); assay: as above
# Description: as §1
# [11] = tested on: PhgR/P_H16_RS05530 phenylglyoxylate biosensor (pEH155); assay: as above
# Description: as §1
# [12] = tested on: SauR/P_H16_RS13695 sulfonatoacetate biosensor (pEH157); assay: as above
# Description: as §1
# [13] = tested on: TtdR/P_H16_RS10665 tartrate biosensor (pEH083); assay: as above
# Description: as §1
# [14] = tested on: XdhR/P_H16_RS05055 xanthine biosensor (pEH154); assay: as above
# Description: as §1
# [15] = tested on: heterologous L-rhamnose-inducible system; assay: as above
# Description: as §1
# [16] = tested on: heterologous acrylate-inducible system; assay: as above
# Description: as §1
# [17] = tested on: heterologous cumate-inducible system; assay: as above
# Description: as §1
# [18] = tested on: heterologous itaconate-inducible system; assay: as above
# Description: as §1
# [19] = tested on: PhgR/P_H16_RS05530 phenylglyoxylate biosensor (pEH155); assay: relative induction of RFP reporter vs primary effector (background-corrected); higher = stronger activation of the biosensor
# Description: (§2)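 C. necator H16 strains, each carrying one of 21 transcription factor/inducible promoter–mRFP biosensor plasmids, were grown in minimal medium in 96-well plates (robotic platform). Each was exposed to 46 structurally or metabolically related compounds at 5 mM at 30 °C. OD-normalised RFP fluorescence was read 6 h later and expressed as relative induction (%) = 100 × (FL compound − FL uninduced)/(FL primary inducer − FL uninduced); mean of n=4.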
# [20] = tested on: AcoR/P_H16_RS19445 acetoin biosensor (pEH052); assay: as above
# Description: as §2
# [21] = tested on: AraC/P_araBAD L-arabinose biosensor (pEH176); assay: as above
# Description: as §2
# [22] = tested on: BenM/P_H16_RS09790 benzoate biosensor (pEH148); assay: as above
# Description: as §2
# [23] = tested on: FdsR/P_H16_RS03165 formate biosensor (pEH134); assay: as above
# Description: as §2
# [24] = tested on: GabR/P_H16_RS23655 GABA biosensor (pEH256); assay: as above
# Description: as §2
# [25] = tested on: HpdR/P_H16_RS18295 3-hydroxypropanoate biosensor (pEH010); assay: as above
# Description: as §2
# [26] = tested on: KynR/P_H16_RS14030 L-kynurenine biosensor (pEH136); assay: as above
# Description: as §2
# [27] = tested on: NahR/P_H16_RS08125 salicylate biosensor (pEH042); assay: as above
# Description: as §2
# [28] = tested on: OapR/P_H16_RS01330 beta-alanine biosensor (pEH147); assay: as above
# Description: as §2
# [29] = tested on: PcaQ/P_H16_RS30145 3,4-dihydroxybenzoate biosensor (pEH161); assay: as above
# Description: as §2
# [30] = tested on: PhhR/P_H16_RS18365 L-phenylalanine biosensor (pEH137); assay: as above
# Description: as §2
# [31] = tested on: SauR/P_H16_RS13695 sulfonatoacetate biosensor (pEH157); assay: as above
# Description: as §2
# [32] = tested on: TtdR/P_H16_RS10665 tartrate biosensor (pEH083); assay: as above
# Description: as §2
# [33] = tested on: XdhR/P_H16_RS05055 xanthine biosensor (pEH154); assay: as above
# Description: as §2
# [34] = tested on: heterologous inducible system pEH002 (rhamnose/acrylate/cumate/itaconate set); assay: as above
# Description: as §2
# [35] = tested on: heterologous inducible system pEH020 (rhamnose/acrylate/cumate/itaconate set); assay: as above
# Description: as §2
# [36] = tested on: heterologous inducible system pEH040 (rhamnose/acrylate/cumate/itaconate set); assay: as above
# Description: as §2
# [37] = tested on: heterologous inducible system pEH086 (rhamnose/acrylate/cumate/itaconate set); assay: as above
# Description: as §2
# 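For relative induction of RFP reporter vs primary effector (background-corrected) in this document: RFP excited at 585 nm with emission read at 620 nm, culture medium blanks subtracted from fluorescence and absorbance prior to normalisation.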
compound,measurement,setting,value
N[C@@H](Cc1ccccc1)C(=O)O [L-phenylalanine],relative induction of RFP reporter,[1],-1.77%
same,relative induction of RFP reporter,[2],-0.0146%
same,relative induction of RFP reporter,[3],-0.263%
same,relative induction of RFP reporter,[4],-0.0737%
same,relative induction of RFP reporter,[5],-4.81%
same,relative induction of RFP reporter,[6],-2.3%
same,relative induction of RFP reporter,[7],57.7%
same,relative induction of RFP reporter,[8],0.00484%
same,relative induction of RFP reporter,[9],-1.24%
same,relative induction of RFP reporter,[10],-0.267%
same,relative induction of RFP reporter,[11],-0.485%
same,relative induction of RFP reporter,[12],-0.0265%
same,relative induction of RFP reporter,[13],0.153%
same,relative induction of RFP reporter,[14],-1.38%
same,relative induction of RFP reporter,[15],0.00514%
same,relative induction of RFP reporter,[16],-1.94%
same,relative induction of RFP reporter,[17],-2.37%
same,relative induction of RFP reporter,[18],-0.26%
CC(=O)C(C)O (centres undefined) [acetoin],relative induction of RFP reporter,[2],0.00953%
same,relative induction of RFP reporter,[3],-0.805%
same,relative induction of RFP reporter,[4],-0.0473%
same,relative induction of RFP reporter,[5],-6.92%
same,relative induction of RFP reporter,[6],-1.36%
same,relative induction of RFP reporter,[7],-0.195%
same,relative induction of RFP reporter,[8],0.00159%
same,relative induction of RFP reporter,[9],-0.507%
same,relative induction of RFP reporter,[10],-0.169%
same,relative induction of RFP reporter,[11],-0.461%
same,relative induction of RFP reporter,[12],-0.0229%
same,relative induction of RFP reporter,[13],0.102%
same,relative induction of RFP reporter,[14],-0.695%
same,relative induction of RFP reporter,[15],-0.0013%
same,relative induction of RFP reporter,[16],-1.85%
same,relative induction of RFP reporter,[17],-1.61%
same,relative induction of RFP reporter,[18],0.0808%
O=CC(=O)O,relative induction of RFP reporter,[19],-0.587%
"NC(C(=O)O)c1ccccc1 (racemic) [D,L-2-phenylglycine]",relative induction of RFP reporter,[20],2.41%
same,relative induction of RFP reporter,[21],-0.0373%
same,relative induction of RFP reporter,[22],0.0272%
same,relative induction of RFP reporter,[23],5.96%
same,relative induction of RFP reporter,[24],-1.88%
same,relative induction of RFP reporter,[25],0.893%
same,relative induction of RFP reporter,[26],-0.416%
same,relative induction of RFP reporter,[27],0.0395%
same,relative induction of RFP reporter,[28],0.858%
same,relative induction of RFP reporter,[29],0.145%
same,relative induction of RFP reporter,[19],1.69%
same,relative induction of RFP reporter,[30],-0.209%
same,relative induction of RFP reporter,[31],-0.00851%
same,relative induction of RFP reporter,[32],0.176%
same,relative induction of RFP reporter,[33],0.377%
same,relative induction of RFP reporter,[34],0.012%
same,relative induction of RFP reporter,[35],3.29%
same,relative induction of RFP reporter,[36],0.705%
same,relative induction of RFP reporter,[37],0.876%
O=C(O)CNC(=O)c1ccccc1 [N-benzoylglycine],relative induction of RFP reporter,[20],-2.37%
same,relative induction of RFP reporter,[21],-0.0115%
same,relative induction of RFP reporter,[22],21.2%
same,relative induction of RFP reporter,[23],40.1%
same,relative induction of RFP reporter,[24],-0.301%
same,relative induction of RFP reporter,[25],-0.376%
same,relative induction of RFP reporter,[26],0.0257%
same,relative induction of RFP reporter,[27],0.0182%
same,relative induction of RFP reporter,[28],-1.12%
same,relative induction of RFP reporter,[29],-0.215%
same,relative induction of RFP reporter,[19],-0.146%
same,relative induction of RFP reporter,[30],-0.604%
same,relative induction of RFP reporter,[31],-0.018%
same,relative induction of RFP reporter,[32],-0.285%
same,relative induction of RFP reporter,[33],-0.852%
same,relative induction of RFP reporter,[34],-0.00397%
same,relative induction of RFP reporter,[35],-2.44%
same,relative induction of RFP reporter,[36],-1.84%
same,relative induction of RFP reporter,[37],-0.117%
